The source of these data is PubChem BioAssay.

A short description of experiment [1]: HepG2 liver cancer cell viability effects, profiling panel, resazurin fluorescence, 24 h, PK04 Diversity Set (AID 1172). As to conditions: higher = more signal.
Experiment [2] is described as follows: basal S. cerevisiae growth modulation, no modifier, primary screen, OD600, strain BY4716, 24 h, basal condition (AID 1173). As to conditions: OD600, 24 h, higher = more signal, called active from +8 up or from −8 down.
Experiment [3] in a line: MM1S myeloma cell viability, profiling panel, resazurin fluorescence, basal, 24 h, PK04 Diversity Set (AID 1174). As to conditions: higher = more signal, called active from +8 up or from −8 down. On the technique in general: Resazurin is reduced to fluorescent resorufin, in cell work by metabolically active cells.
Experiment [4] addresses Dihydroorotate dehydrogenase (quinone), mitochondrial (Plasmodium falciparum (isolate 3D7)) (UniProt Q08210). Briefly: PfDHODH enzyme inhibitors, primary screen, biochemical, C-terminal His tag, absorbance 600 nm (AID 1175).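 Note: recombinant parasite enzyme with a five histidine tag at its C terminus.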 As to conditions: DCIP absorbance 600 nm, higher = more signal, called active from +8 up or from −8 down.
Experiment [5] is described as follows: P. aeruginosa biofilm formation inhibitors, primary screen, strain PAO1, LB-PBS medium, absorbance 600 nm (AID 1176). As to conditions: P. aeruginosa PAO1 growth/biofilm, A600, 12 h; higher = more signal.
Experiment [6] can be described thus: S. cerevisiae RM11-1a growth modifiers, primary screen, strain RM11-1a, OD600, basal, 24 h (AID 1177).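 Note: cultures grown under basal conditions with no added stressor.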 As to conditions: OD600, 24 h, higher = more signal, called active from +8 up or from −8 down.
The nature of experiment [7]: E. coli acrAB mutant growth effects, primary screen, E. coli filamentation inducers, strain DRC39, OD650, 24 h (AID 1178).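 Note: growth measured as culture turbidity by optical density at 650 nm.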 As to conditions: higher = more signal, called active from +8 up or from −8 down.
Experiment [8] in a line: E. coli acrAB mutant growth effects, primary screen, E. coli filamentation inducers, strain DRC39, OD650, 48 h (AID 1179).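 Note: screen aims at cell division blockers that make cells filament.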 As to conditions: E. coli DRC39 delta-acrAB growth, higher = more signal, called active from +8 up or from −8 down.
Experiment [9] in a line: RPMI8226 myeloma cell viability, profiling panel, resazurin fluorescence, basal, 24 h, PK04 Diversity Set (AID 1180).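 Note: RPMI8826 multiple myeloma cell line at 5000 cells per well.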 As to conditions: higher = more signal.
Experiment [10] addresses E3 ubiquitin-protein ligase XIAP (Homo sapiens) (UniProt P98170). As to the kind of experiment: XIAP binders, primary screen, biophysical, small-molecule microarray, fluorescence 635 nm (AID 1181).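 Note: score merges 667 nm emission and signal to noise over triplicate slides.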 As to conditions: small-molecule microarray binding, higher = more signal.
For experiment [11], the system named is XIP peptide (Xip251-270) binding. As to the kind of experiment: small-molecule binders of XIP peptide, primary screen, biochemical, small-molecule microarray, fluorescence 635/667 nm, 0.1 µg/mL protein (AID 1182). As to conditions: fluorescent protein binding, 635 nm, higher = more signal, called active from +8 up or from −8 down.
In a further experiment the test system is XIP peptide (Xip251-270). Briefly: small-molecule binders of XIP peptide, primary screen, biochemical, small-molecule microarray, fluorescence 635/667 nm, 0.5 µg/mL protein (AID 1183). As to conditions: small-molecule microarray binding, fluorescence 635 nm; higher = more signal.
Experiment [12] is described as follows: Plasmodium falciparum growth inhibition, primary screen, strain 3D7, DAPI fluorescence, 100 nL (AID 1184).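 Note: parasites grown inside human red blood cells in medium with human serum.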 As to conditions: P. falciparum 3D7 growth, 3 d, higher = more signal.
Experiment [13] has as its target Homeobox protein Hox-A13 (Mus musculus) (UniProt Q62424). As to the kind of experiment: inhibitors of HoxA13-DNA binding, primary screen, biochemical, fluorescence polarization, labeled oligonucleotide (AID 1185). As to conditions: 15 min, higher = more signal, called active from +8 up or from −8 down. (In general: Fluorescence polarisation rises when a labelled molecule tumbles more slowly, as on binding a larger partner.)

The nature of experiment [14]: inhibitors of hydroxyurea-induced Chk1 phosphorylation, primary screen, imaging, HeLa, phospho-Chk1 antibody, percent positive cells (AID 1186). As to conditions: hydroxyurea-induced phospho-Chk1 immunofluorescence imaging, higher = more signal.
Experiment [15] is described as follows: inhibitors of hydroxyurea-induced Chk1 phosphorylation, primary screen, imaging, HeLa, phospho-Chk1 nuclear intensity (AID 1187). As to conditions: hydroxyurea-induced phospho-Chk1 immunofluorescence imaging, higher = more signal.

The source made the active and inactive calls. Unless noted, the rule behind the calls is not given here.

Dihydroorotate dehydrogenase (quinone), mitochondrial (Plasmodium falciparum (isolate 3D7)), sequence (Q08210 whole entry, looked up): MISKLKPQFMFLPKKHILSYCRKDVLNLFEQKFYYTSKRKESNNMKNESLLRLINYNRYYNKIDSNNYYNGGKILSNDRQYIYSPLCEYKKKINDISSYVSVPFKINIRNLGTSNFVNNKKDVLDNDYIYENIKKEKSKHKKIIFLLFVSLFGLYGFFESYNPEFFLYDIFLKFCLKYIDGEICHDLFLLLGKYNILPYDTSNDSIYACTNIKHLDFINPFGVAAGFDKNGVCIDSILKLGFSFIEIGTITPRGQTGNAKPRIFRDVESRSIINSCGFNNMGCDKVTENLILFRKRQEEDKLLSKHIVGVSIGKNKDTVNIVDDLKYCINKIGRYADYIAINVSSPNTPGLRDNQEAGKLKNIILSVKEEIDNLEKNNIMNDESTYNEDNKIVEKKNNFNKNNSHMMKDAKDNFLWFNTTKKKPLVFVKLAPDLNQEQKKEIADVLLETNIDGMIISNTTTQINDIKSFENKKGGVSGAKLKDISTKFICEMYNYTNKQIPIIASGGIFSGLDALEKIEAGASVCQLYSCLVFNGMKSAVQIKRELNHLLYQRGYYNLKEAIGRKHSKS
E3 ubiquitin-protein ligase XIAP (Homo sapiens), sequence (P98170 whole entry, looked up): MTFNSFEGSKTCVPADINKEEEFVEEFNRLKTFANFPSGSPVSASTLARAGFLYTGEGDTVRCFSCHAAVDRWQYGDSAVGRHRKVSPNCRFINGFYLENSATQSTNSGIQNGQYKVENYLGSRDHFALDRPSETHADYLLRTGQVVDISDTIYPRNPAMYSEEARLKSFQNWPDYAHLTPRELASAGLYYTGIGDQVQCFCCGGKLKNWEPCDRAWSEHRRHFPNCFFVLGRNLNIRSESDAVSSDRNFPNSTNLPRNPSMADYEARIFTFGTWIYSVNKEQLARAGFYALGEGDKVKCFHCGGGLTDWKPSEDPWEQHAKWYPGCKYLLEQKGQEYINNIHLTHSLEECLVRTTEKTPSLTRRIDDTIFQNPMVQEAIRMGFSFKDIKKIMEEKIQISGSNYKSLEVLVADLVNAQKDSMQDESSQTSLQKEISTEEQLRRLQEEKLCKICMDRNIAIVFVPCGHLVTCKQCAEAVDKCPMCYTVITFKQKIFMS
Homeobox protein Hox-A13 (Mus musculus), sequence (Q62424 whole entry, looked up): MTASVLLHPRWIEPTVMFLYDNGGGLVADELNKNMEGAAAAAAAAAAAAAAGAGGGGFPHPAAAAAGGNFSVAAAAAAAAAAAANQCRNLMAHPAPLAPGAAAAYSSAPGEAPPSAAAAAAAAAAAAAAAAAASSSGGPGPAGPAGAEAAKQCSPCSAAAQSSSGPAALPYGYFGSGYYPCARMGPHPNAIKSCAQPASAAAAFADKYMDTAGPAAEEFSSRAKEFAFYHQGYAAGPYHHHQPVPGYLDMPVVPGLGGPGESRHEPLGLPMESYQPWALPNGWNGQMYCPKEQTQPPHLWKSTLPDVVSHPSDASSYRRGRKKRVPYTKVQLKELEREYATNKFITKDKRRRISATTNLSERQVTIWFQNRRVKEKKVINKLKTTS

Take `CCCNC(=O)[C@@H]1c2ccccc2C(=O)N(C2CCCCC2)[C@H]1c1ccc(CO)cc1`: the z-score in experiment [1] is 0.358; in experiment [2], 1.27 (inactive); in experiment [3], -0.206 (inactive); in experiment [5], -0.329 (inactive); in experiment [6], 1.61 (inactive); in [7], 0.619 (inactive). For the same molecule, the z-score in experiment [8] is 0.521 (inactive); in experiment [9], -0.154; in [12], -0.939; in experiment [13], -3.69 (inactive); in experiment [14], 0.108 (inactive); in [15] it was -0.138 (inactive). The composite z-score in experiment [4] was 1.05 (inactive); in [10], 0.304; in [11] it was 0.521 (inactive); in the experiment with XIP peptide (Xip251-270), 0.749.
Take `O=C(NCc1ccccc1)[C@@]1(Cc2ccccc2)COC(c2ccc(OCCCO)cc2)=N1`: the z-score in experiment [1] is -2.41; in experiment [2], 0.0178 (inactive); in experiment [3] it was -6.53 (inactive); in experiment [5], 0.162 (inactive); in [6] it was 3.65 (inactive); in experiment [7] it was 0.11 (inactive). Moreover, the z-score in [8] is -0.762 (inactive); in [9], -5.69; in experiment [12] it was -2.15; in experiment [13], -4.9 (inactive); in experiment [14], -0.583 (inactive); in experiment [15] it was -0.649 (inactive). Further, the composite z-score in [4] was 1.1 (inactive); in experiment [10] it was -0.217; in experiment [11], 0.489 (inactive); with XIP peptide (Xip251-270), 0.75.
Regarding `CCOC(=O)C[C@H]1[C@H](OC(=O)c2cc3ccccc3oc2=O)[C@@H](NC(=O)C2CCCCC2)c2cc(OCCCO)ccc2N1C(=O)c1ccc2ccccc2n1`, the z-score was -0.35 in [1]; 1 (inactive) in experiment [2]; 0.201 (inactive) in experiment [3]; -0.0339 (inactive) in experiment [5]; 1.58 (inactive) in experiment [6]; 0.205 (inactive) in experiment [7]. The z-score in experiment [8] was 0.0214 (inactive); in experiment [9] it was 0.15; in [12], -0.292; in experiment [13], -4.56 (inactive); in experiment [14], 0.453 (inactive); in experiment [15] it was 0.333 (inactive). Besides, the composite z-score in [4] was 0.884 (inactive); in experiment [10] it was -0.22; in experiment [11], -0.0413 (inactive); with XIP peptide (Xip251-270), 0.522.
As for `C=CC[C@@]1(C(=O)NCC(O)CO)N=C(c2ccc(OCCCO)cc2)O[C@@H]1c1ccccc1CN=[N+]=[N-]` (stereo not given in full), the z-score in experiment [1] was -0.192; in [2] it was -1.14 (inactive); in experiment [3] it was -0.754 (inactive); in experiment [5], 0.385 (inactive); in experiment [6], -0.0334 (inactive); in [7], 0.613 (inactive). Moreover, the z-score in [8] was 1.52 (inactive); in experiment [9] it was 0.516; in experiment [12], -2.34; in [13] it was -2.67 (inactive); in experiment [14], -0.691 (inactive); in experiment [15], -0.873 (inactive). Moreover, the composite z-score was 0.592 (inactive) in experiment [4], 0.254 in experiment [10], 0.336 (inactive) in experiment [11] and -0.105 in the experiment on XIP peptide (Xip251-270).
Consider `CN(C)c1ccc(C(O)C2C=CC3C(=O)NC(=O)C3N2Nc2ccc(Cl)cc2Cl)cc1` (stereo not given), for which the z-score is -0.492 in experiment [1]; 0.454 (inactive) in [2]; -1.44 (inactive) in experiment [3]; 0.683 (inactive) in [5]; 0.839 (inactive) in experiment [6]; 0.221 (inactive) in [7]. Also, the z-score in experiment [8] was 0.0462 (inactive); in experiment [9], -1.44; in [12], -0.599; in [13], -4.19 (inactive); in experiment [14], -0.0923 (inactive); in experiment [15] it was 0.0147 (inactive). Moreover, the composite z-score in experiment [4] was 0.438 (inactive); in experiment [10] it was 0.0914; in experiment [11], -0.0906 (inactive); in the experiment on XIP peptide (Xip251-270), 0.16.
As to `O=C1C2C=CC(C(O)c3ccccc3)N(n3cnnc3)C2C(=O)N1Cc1ccccc1` (stereo not given), the z-score in experiment [1] was -0.362; in experiment [2], -0.0402 (inactive); in experiment [3], -0.468 (inactive); in experiment [5], 1.87 (inactive); in experiment [6], -1.08 (inactive); in experiment [7] it was -0.456 (inactive). The z-score was -1.03 (inactive) in [8]; -0.974 in [9]; 0.454 in experiment [12]; -2.02 (inactive) in [13]; -1.25 (inactive) in [14]; -1.21 (inactive) in experiment [15]. Also, the composite z-score in experiment [4] was -1.03 (inactive); in experiment [10], 0.23; in experiment [11] it was -0.377 (inactive); in the experiment on XIP peptide (Xip251-270), -0.179.
`C=C(COC)C(=O)CC[C@H](OC(=O)c1ccccc1-c1ccccc1C(=O)O)c1cccc(OCCO)c1`: the z-score in [1] was -1.06; in experiment [2], -17.1 (active); in experiment [3], -0.805 (inactive); in experiment [5], 1.99 (inactive); in experiment [6], -5.09 (inactive); in experiment [7], -1.27 (inactive). For the same molecule, the z-score in [8] was -1.04 (inactive); in [9], -0.858; in [12] it was -0.034; in [13], -4.76 (inactive); in [14], 0.369 (inactive); in experiment [15], 0.258 (inactive). The composite z-score was -6.66 (inactive) in experiment [4], 0.511 in experiment [10], 0.437 (inactive) in experiment [11] and 0.569 in the experiment on XIP peptide (Xip251-270).
`COCCOC(=O)N1C(=O)[C@@]2(c3cc(C#CCCO)ccc31)[C@H](c1ccc(O)cc1)N1[C@H](c3ccccc3)[C@H](c3ccccc3)OC(=O)[C@H]1[C@@H]2C(=O)Nc1nc2ccccc2s1`: the z-score in experiment [1] was 0.484; in [2] it was -0.297 (inactive); in experiment [3] it was -0.617 (inactive); in [5], 0.485 (inactive); in [6] it was 0.39 (inactive); in [7], 0.438 (inactive). For the same molecule, the z-score in experiment [8] was -0.619 (inactive); in [9] it was 0.179; in [12], -1.04; in experiment [13], -1.98 (inactive); in experiment [14], -0.534 (inactive); in experiment [15] it was -0.733 (inactive). Moreover, the composite z-score in experiment [4] is 0.864 (inactive); in [10] it was 0.267; in experiment [11] it was 0.449 (inactive); in the experiment with XIP peptide (Xip251-270) it was 0.635.
Consider `C[C@@H]1NC(=O)[C@H](Cc2ccccc2)NC(=O)[C@@]23C(=O)N[C@@H](Cc4ccccc4)C2[C@H](C)[C@@]2(C)O[C@H]2C3/C=C/C/C=C\CNC1=O` (stereo not given in full), for which the z-score in experiment [1] is -0.51; in experiment [2] it was -0.256 (inactive); in experiment [3], -0.0224 (inactive); in experiment [5], 0.236 (inactive); in experiment [6] it was 0.657 (inactive); in experiment [7], -0.593 (inactive). Besides, the z-score in experiment [8] was -0.514 (inactive); in experiment [9], -0.0497; in [12] it was -0.5; in experiment [13], -6.67 (inactive); in experiment [14], 0.4 (inactive); in experiment [15] it was 0.374 (inactive). The composite z-score was 0.398 (inactive) in experiment [4], -0.119 in experiment [10], -0.138 (inactive) in experiment [11] and 0 in the experiment with XIP peptide (Xip251-270).
As to `COCCOC(=O)N1C(=O)[C@@]2(c3cc(C#CC4=CCCCC4)ccc31)[C@H](C(=O)NC[C@H](O)c1ccccc1)[C@H]1C(=O)O[C@H](c3ccccc3)[C@H](c3ccccc3)N1[C@@H]2c1ccc(OCCO)cc1`, the z-score is 0.604 in experiment [1]; 1.61 (inactive) in [2]; -1.68 (inactive) in experiment [3]; 2.83 (inactive) in experiment [5]; 2.7 (inactive) in [6]; -0.276 (inactive) in experiment [7]. Moreover, the z-score is 0.0077 (inactive) in [8]; -1.44 in [9]; -1.73 in [12]; 2.05 (inactive) in experiment [13]; 0.0381 (inactive) in experiment [14]; 0.231 (inactive) in experiment [15]. Also, the composite z-score is -0.773 (inactive) in [4], -0.26 in [10], -0.361 (inactive) in [11] and 0.612 in the experiment on XIP peptide (Xip251-270).
